D2 antag – D2 dopamine receptor (human) antagonism; P14416; HEK293 TREx D2 cells, calcium flux, dopamine EC80; inhibition, % at 10 µM; actives 2% (n = 340,000); in the data active = inhibition above about 30%; inactive = below that, where a call was filed; note: 0% is about no effect
Target sequence (P14416 whole entry, looked up): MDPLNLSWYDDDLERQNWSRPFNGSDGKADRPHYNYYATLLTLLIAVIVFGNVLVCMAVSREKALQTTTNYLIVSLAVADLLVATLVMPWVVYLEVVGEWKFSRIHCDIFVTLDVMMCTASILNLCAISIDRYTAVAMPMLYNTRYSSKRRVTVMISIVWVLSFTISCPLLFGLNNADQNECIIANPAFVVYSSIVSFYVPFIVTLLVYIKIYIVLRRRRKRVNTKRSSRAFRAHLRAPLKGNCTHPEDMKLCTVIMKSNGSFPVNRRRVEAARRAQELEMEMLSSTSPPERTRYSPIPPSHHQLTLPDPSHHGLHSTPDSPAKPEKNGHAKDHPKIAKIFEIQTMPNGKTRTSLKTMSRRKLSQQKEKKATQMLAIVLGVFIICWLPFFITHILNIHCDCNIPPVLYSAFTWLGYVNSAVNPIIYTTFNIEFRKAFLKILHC
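Overnight-induced (tetracycline, 30 C) HEK293 T-REx cells carrying force-coupled D2 receive a no-wash calcium dye, then compound, then EC80 dopamine at 180 s; signals are read kinetically throughout.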
D2 ag-1 – activates the human D2 dopamine receptor; DiscoveRx PathHunter D2 beta-arrestin, luminescence, 90 min; 100% = 57 uM dopamine signal; activation, % (concentration not given with the values); actives 0.084% (n = 360,000); AID 624465; in the data active = activation above about 40%; inconclusive = between about 15% and that limit
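Agonist mode: compounds alone added to overnight-plated D2 PathHunter cells for 90 min at 37 C, with 57 uM final dopamine (EC100) defining full response. Beta-arrestin recruitment detected by chemiluminescent reagent, read after 1 h at ambient temperature.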
D2 PAM-1 – human D2 receptor positive allosteric modulation; DiscoveRx D2 beta-arrestin cells, luminescence, 90 min; 100% = 57 uM dopamine signal; potentiation, % (concentration not given with the values); actives 0.23% (n = 360,000); AID 624464; in the data active = potentiation above about 50%; inconclusive = mostly about 30% to 49%
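D2 cells co-treated with compound plus 50 nM dopamine (EC20) for 90 min at 37 deg C to detect potentiation. Beta-arrestin recruitment was read as enzyme-fragment luminescence after 1 h at ambient temperature. Full response was set by 57 uM dopamine.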
D2 PAM-2 – positively modulates the human D2 dopamine receptor allosterically. P14416. HEK293 T-REx D2, calcium flux, EC20 dopamine potentiation. potentiation, % at 10 µM. actives 0.34% (n = 340,000). AID 485347;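 active = potentiation over 3 SD above the plate norm, cut at about 30% in these data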; note: 0% is about no effect
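Tetracycline-induced HEK293 T-REx cells force-coupled to calcium signalling expressed D2; compounds were pin-added after a 10 s baseline, read kinetically 180 s, then an EC20 dopamine challenge followed with a further 180 s calcium read.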
LDHA block – LDHA (human) enzyme inhibition | purified LDHA, NADH/diaphorase-resazurin fluorescence; active compounds read low | activity change, % (values are at about 110 or 230 µM) | AID 1347041 | P00338 | actives 0.15% (n = 480,000); in the data active = activity change below about -30%; inconclusive = mostly about -25% to -30%;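 note: plate controls were DMSO wells for no effect and wells without enzyme for full effect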
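Human LDH5 at 2 nM final in Tris HCl pH 7.4 with 0.06 mM NADH and 0.2 mM pyruvate, reacted 5 minutes at room temperature. Remaining NADH coupled via diaphorase/resazurin; resorufin fluorescence read at 0 and 20 minutes, normalized to enzyme-free and DMSO wells.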
D2 ag-2 – D2 dopamine receptor (human) agonism; P14416; HEK293 T-REx D2 cells, calcium flux agonist mode; actives 0.53% (n = 340,000); activation, % at 2 µM;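 active = activation over 3 SD above normal in the single-dose calcium agonist read, cut at about 30% in these data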; note: 0% is about no effect
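Agonism is scored from calcium flux in a force-coupled, inducible HEK293 cell line expressing D2, read kinetically for 180 s after compound addition against dopamine controls.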
Starred values were filed as active, the others as inactive; ? = inconclusive; · = no result given. Shown are actives, neighbours in structure and some others; about 2.1% of the full set was active somewhere.

SMILES	D2 antag	D2 ag-1	D2 PAM-1	D2 PAM-2	LDHA block	D2 ag-2
Cc1noc(C(C)Nc2ccc(N3CCCC3=O)c(Cl)c2)n1 (stereo not given)	·	·	·	·	-2.0	·
Cc1ccc(Cl)cc1NC(=O)CN1CCCN(c2ccc(C(F)(F)F)cn2)CC1	·	·	·	·	3.9	·
c1cc(CNc2ccc3c(c2)OCCO3)ccn1	-6.7	-0.3	14.9	31.1*	10.4	1.8
O=C(NCC1CCCO1)c1cc2c([nH]c3ccccc32)c(-c2cccc(Br)c2)n1 (stereo not given)	33.8*	6.4	-64.5	-18.8	0.7	-0.8
COc1ccccc1CCNS(=O)(=O)c1c(C)n(C)c(=O)n(C)c1=O	3.1	-5.8	-7.5	32.5*	-6.7	0.0
O=c1c2ccccc2nc(SCc2ccc([N+](=O)[O-])cc2)n1-c1ccccc1	-2.7	2.8	-5.3	-4.0	-8.4	·
O=C(O)c1cc(-c2cccs2)nc2ccc(Br)cc12	33.6*	·	·	0.4	·	0.1
CCN(CC)C(=O)c1sc2nc(N3CCOCC3)c3c(c2c1N)CCN(C)C3	·	·	·	·	6.6	·
CNC(=O)NC(=O)CN(C)Cc1ccc(C(C)C)cc1	·	·	·	·	-6.4	·
Nc1nc(CN2CCN(Cc3ccccc3)CC2)nc(Nc2ccccc2)n1	-0.7	-3.3	-21.1	9.1	-0.5	0.3
CCOc1ccc2[nH]cc(S(=O)(=O)c3ccc(Cl)cc3)c(=O)c2c1	-10.1	-10.0	-44.0	-2.2	-44.2*	0.3
O=C(Nc1ccc(NC(=O)c2cccs2)cc1)c1ccc2c(c1)OCCO2	34.2*	-2.9	-9.1	-16.7	-0.7	2.5
CC(C)(c1ccc(OC(=O)c2ccccc2F)cc1)c1ccc(OC(=O)c2ccccc2F)cc1	·	·	·	·	-2.3	·
CCn1c(C)nc2cc(C(=O)N/N=C/c3cccc(OC)c3O)ccc21	-8.5	-6.9	-2.8	1.9	15.2	0.3
Cc1ccc(C(=O)Nc2cccc3[nH]c(C(F)(F)F)nc23)cc1	33.6*	3.4	-8.6	2.0	6.8	0.6
S=c1cc[nH]c(=S)[nH]1	·	·	·	·	8.9	·
FC(F)(F)c1cccc(N2CCN(CC3CC=CCC3)CC2)c1 (stereo not given)	73.2*	0.8	-29.8	-24.4	0.8	0.6
C#Cc1ccc(CN2CCC(Oc3ccc(C(=O)NCc4ccccn4)cc3)CC2)cc1	36.4*	-3.0	-31.4	-18.5	-0.8	-0.2
Cc1ccc(Cl)cc1NC(=O)Nc1cn(CC(C)C)c(=O)c2ccccc12	·	·	·	-7.2	-39.9*	-0.1
Oc1ccc(Cl)cc1C=NCc1ccc(F)c(Cl)c1	·	·	·	·	7.3	·
O=C1CC(N2CCN(c3ccccc3Cl)CC2)C(=O)N1c1ccccc1 (stereo not given)	-8.0	-1.8	-4.2	3.9	-5.2	0.2
COc1ccc(Cl)cc1NC(=S)NCCc1ccc(F)cc1	39.6*	-0.5	-52.8	-19.6	-3.7	-0.1
CC(NC(=O)c1ccc2c(c1)NC(=O)CS2)c1ccc2c(c1)OCO2 (stereo not given)	·	·	·	·	1.3	·
COc1ccc(C(=O)CCN2CCCCCC2)cc1	-6.9	-1.5	-14.3	-7.7	5.7	3.4
COc1ccc(-c2nc(CS(=O)CC(=O)NCc3ccccc3)c(C)o2)cc1 (stereo not given)	·	·	·	·	2.7	·
SMILES	D2 antag	D2 ag-1	D2 PAM-1	D2 PAM-2	LDHA block	D2 ag-2
CC(C)N(C(=O)COC(=O)c1ccc2ccccc2n1)C(C)C	·	·	·	·	-4.0	·
CN1CCN(CCCN2c3ccccc3Sc3ccc(Cl)cc32)CC1	71.9*	·	·	·	-7.9	·
CCn1c(COc2cccc3ccccc23)nnc1SCC(N)=O	-14.8	-2.6	-5.6	36.6*	-3.8	1.0
Cc1ccc(CNc2ccc(O)cc2)cc1	-6.2	?	69.8*	·	19.8	1.1
Cc1ccccc1C(C)NC(=O)Cn1cnc2c1c(=O)n(C)c(=O)n2C (stereo not given)	·	·	·	·	2.2	·
CSc1ccccc1NC(=O)Nc1cccc(Cl)c1	36.2*	-1.1	-11.3	-19.8	-7.3	0.8
Cc1ccc2sc(NC(=O)C3CC3)nc2c1C	6.7	-0.7	-8.4	36.1*	-3.8	0.3
Cc1ccc2nc(-c3ccccc3)cc(C(=O)NCC(=O)NC3CC3)c2c1	·	·	·	·	-0.3	·
O=C(NCc1ccc(Cl)cc1)C1CCN(C(=O)c2ccc(Cl)cc2)CC1	5.0	12.1	-4.1	3.1	-1.2	-1.2
CN(Cc1c(C(=O)N/N=C/c2ccc(F)cc2)nnn1-c1nonc1N)C1CCCCC1	9.9	-2.7	-1.4	-8.0	-1.2	-0.9
CN(CC(=O)NC(C)(C)C)C(=O)c1cc2ccccc2oc1=O	·	·	·	·	-3.9	·
COC(=O)c1ccncc1N	-9.4	-4.6	-8.4	2.9	-2.7	1.2
COc1ccccc1N1CCN(CC(=O)Nc2cccc(F)c2)CC1	31.3*	-2.6	-15.5	-20.7	-0.4	0.5
COc1ccc(NC(=O)Nc2nnc(-c3ccccc3F)s2)cc1	41.3*	-0.1	-2.5	-0.3	-2.5	1.9
CCC(=O)N1CCc2cc(S(=O)(=O)NCCC(=O)N3CCc4ccccc4C3)ccc21	-10.9	0.2	3.4	10.5	-0.8	-1.8
O=C(N/N=C/c1cccnc1)c1cccc(Cl)c1	35.0*	1.4	-8.7	-3.0	-2.8	2.4
CCn1c(=O)c([N+](=O)[O-])c(NCCN(C)C)c2ccccc21	59.2*	4.7	-15.2	-20.9	-2.2	-0.2
COc1cccc(-c2nc(C#N)c(N3CCN(C(=O)c4ccccc4)CC3)o2)c1	·	·	·	·	-4.0	·
COc1cccc(NC(=S)Nc2cc(C)cc(C)n2)c1	44.4*	-1.9	-5.7	8.1	-8.7	0.0
CCc1ccc(CNc2ccc(N3CCN(C(C)=O)CC3)cc2)cc1	-2.2	12.2	81.5*	8.5	9.7	0.3
CCNc1nc(NC(C)(C)C)nc(N(C#N)CC)n1	-26.5	-0.8	-7.5	30.7*	-6.4	0.6
COc1ccccc1N1CCN(C2CCCN(Cc3ccccc3OCCO)C2)CC1 (stereo not given)	-3.5	5.8	-19.3	-12.7	-1.9	0.0
CCc1cc(=O)oc2cc(C)cc(OCC(=O)N3CCC(C(=O)NC(C)C)(c4ccccc4)CC3)c12	53.1*	3.8	3.1	-13.0	-5.5	0.7
CCOC(=O)c1ccc(NC(=O)CSC2=NC(=O)C(CC)C(=O)N2)cc1 (stereo not given)	47.0*	-2.6	-13.5	3.6	-1.3	0.7
COc1cccc(C2CC(=O)Nc3cc(OC)c(OC)cc32)c1 (stereo not given)	27.1	3.2	4.0	5.6	-4.0	-0.4
CCN(CC)S(=O)(=O)c1ccc(OC)c(NC(=O)c2cc([N+](=O)[O-])ccc2N2CCOCC2)c1	·	0.0	-4.2	·	3.0	·
CNC(=O)c1nnc(Cc2ccc(F)cc2)o1	58.1*	-5.0	-1.8	0.0	-5.9	-0.7
COc1cc(C2C3=C(CCCC3=O)Nc3c(C#N)cnn32)cc(OC)c1O (stereo not given)	·	·	·	·	45.6	·
O=C(N/N=C/c1cccnc1)C1CCCCC1	-19.0	0.4	-5.6	32.0*	-2.1	0.4
N#Cc1ccc(OCCOC(=O)c2c(F)cccc2F)cc1	·	·	·	·	5.5	·

Assay outcomes as filed in PubChem BioAssay.
